Drawing on PubChem BioAssay (NCI), this text covers growth inhibition for nine compounds.

The panel holds about 79,000 compounds, 15% with a hit somewhere; the sample as a whole holds those more often. A number with no mark means an inactive call. Activity calls are given as the source filed them. Rule as the data show it: active = growth inhibition above about 70%; inactive = the rest.

Assay [1] in a line: NCI Yeast Anticancer Drug Screen. Data for the rad50 strain (AID 155).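 Also: 0% = growth of vehicle-only cultures of the same strain.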 Particulars: S. cerevisiae rad50 strain growth inhibition, stronger effect = higher value. Summed up: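 Relative growth inhibition (compound vs vehicle) was measured in yeast with a defined repair-gene alteration.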
Assay [2] in a line: NCI Yeast Anticancer Drug Screen. Data for the mec2-1 strain (AID 157). Particulars: S. cerevisiae mec2-1 strain, stronger effect = higher value. Summed up:
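Strain: mec2-1 (DNA repair/cell cycle alteration). Compound exposure, then growth measured; inhibition expressed relative to vehicle.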

A short description of assay [3]: NCI Yeast Anticancer Drug Screen. Data for the sgs1 mgt1 strain (AID 161).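 Also: 0% = growth of cultures given vehicle only.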 The conditions noted are these: S. cerevisiae sgs1 mgt1 strain, stronger effect = higher value. Summed up: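 Mutant yeast exposed to compound; growth scored against vehicle-only wells.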
Assay [4] is described as follows: NCI Yeast Anticancer Drug Screen. Data for the cln2 rad14 strain (AID 165).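 Also: 0% = growth equal to vehicle treated cultures.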 The conditions noted are these: S. cerevisiae cln2 rad14 strain, stronger effect = higher value. Summed up:
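Compounds are applied to the cln2 rad14 yeast strain, and growth is then compared with that of vehicle-treated cultures to give inhibition.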

Assay [5] in a line: NCI Yeast Anticancer Drug Screen. Data for the bub3 strain (AID 167). The conditions noted are these: S. cerevisiae bub3 mutant strain, stronger effect = higher value. An outline of the steps:
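Screening used yeast with an engineered genetic alteration affecting cell cycle control. Compound-exposed cultures were compared with vehicle cultures, and reduced growth was taken as inhibition.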

Assay [6] in a line: NCI Yeast Anticancer Drug Screen. Data for the mlh1 rad18 strain (AID 175). The conditions noted are these: S. cerevisiae mlh1 rad18 strain growth inhibition, stronger effect = higher value. Summed up: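 Read-out is yeast growth inhibition, calculated against vehicle-only controls. The compound was applied to a strain engineered with DNA damage repair alterations.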
The mark [7] stands for this setting: at 5.0 µM (retest, dose inferred, filed as 0.5).
[8] abbreviates: at 50.0 µM (retest, dose inferred, filed as 5.0).

Take `CCc1ccc(/C(C)=N/NC(N)=S)cc1`: the growth inhibition in assay [1] (setting [7]) is -4%; in assay [1] (setting [8]), 89% (active); in assay [1] (at 50.0 µM) it was 53.6%; in assay [2] (setting [7]), -4%; in assay [2] (setting [8]), 95% (active); in assay [2] (at 50.0 µM), 19.9%. Also, the growth inhibition in assay [3] (setting [7]) is 3%; in assay [3] (setting [8]) it was 91% (active); in assay [3] (at 50.0 µM) it was 42.8%; in assay [4] (setting [7]), -18%; in assay [4] (setting [8]) it was 74% (active); in assay [4] (at 50.0 µM), 54.8%. In addition, the growth inhibition in assay [5] (setting [7]) is -9%; in assay [5] (setting [8]), 92% (active); in assay [5] (at 50.0 µM), 34.8%; in assay [6] (setting [7]) it was -2%; in assay [6] (setting [8]), 93% (active); in assay [6] (at 50.0 µM) it was 74.5% (active).
On to `CCN(CC)CCCNc1ccc([N+](=O)[O-])c2nc3ccc(OC)cc3c(N)c12`, for which the growth inhibition in assay [1] (setting [7]) was -13%; in assay [1] (setting [8]), 62%; in assay [1] (at 50.0 µM) it was 44.2%; in assay [2] (setting [7]), -20%; in assay [2] (setting [8]), 27%; in assay [2] (at 50.0 µM), -5.3%. Besides, the growth inhibition is -7% in assay [3] (setting [7]); 44% in assay [3] (setting [8]); 79.2% (active) in assay [3] (at 50.0 µM); 2% in assay [4] (setting [7]); 31% in assay [4] (setting [8]); 19.6% in assay [4] (at 50.0 µM). In addition, the growth inhibition is -11% in assay [5] (setting [7]); 54% in assay [5] (setting [8]); 13.6% in assay [5] (at 50.0 µM); -39% in assay [6] (setting [7]); 74% (active) in assay [6] (setting [8]); 62% in assay [6] (at 50.0 µM).
Turning to `COC1CC(OC(=O)c2ccccc2)C2OC(c3ccccc3)OCC2O1` (configuration not stated), the growth inhibition in assay [1] (setting [7]) was 3%; in assay [1] (setting [8]), 26%; in assay [1] (at 50.0 µM), 42.5%; in assay [2] (setting [7]) it was 2%; in assay [2] (setting [8]), 18%; in assay [2] (at 50.0 µM), 8.35%. Besides, the growth inhibition in assay [3] (setting [7]) was 1%; in assay [3] (setting [8]), 44%; in assay [3] (at 50.0 µM), 63.3%; in assay [4] (setting [7]) it was 7%; in assay [4] (setting [8]) it was 39%; in assay [4] (at 50.0 µM), -3.35%. For the same compound, the growth inhibition in assay [5] (setting [7]) was 24%; in assay [5] (setting [8]), 80% (active); in assay [5] (at 50.0 µM), 15.2%; in assay [6] (setting [7]), 6%; in assay [6] (setting [8]), 36%; in assay [6] (at 50.0 µM) it was 6.15%.
In the case of `COc1ccc(C(=O)C(C(c2ccccc2)N2CCc3ccccc3C2)N2CCc3ccccc3C2)cc1` (configuration not stated), the growth inhibition in assay [1] (setting [7]) was 3%; in assay [1] (setting [8]) it was 22%; in assay [1] (at 50.0 µM), 27.4%; in assay [2] (setting [7]), -2%; in assay [2] (setting [8]) it was 2%; in assay [2] (at 50.0 µM) it was 15.2%. Also, the growth inhibition in assay [3] (setting [7]) was 0%; in assay [3] (setting [8]), -6%; in assay [3] (at 50.0 µM) it was 12.2%; in assay [4] (setting [7]), 2%; in assay [4] (setting [8]) it was -27%; in assay [4] (at 50.0 µM) it was 26.9%. In addition, the growth inhibition in assay [5] (setting [7]) was -3%; in assay [5] (setting [8]), 4%; in assay [5] (at 50.0 µM), 78.3% (active); in assay [6] (setting [7]), -1%; in assay [6] (setting [8]), 6%; in assay [6] (at 50.0 µM), 27.6%.
`O=C(Nc1ccc(Cl)cc1)Nc1nnc(/C=C/c2ccc(Cl)c(Cl)c2)o1`: the growth inhibition in assay [1] (setting [7]) is -1%; in assay [1] (setting [8]) it was -4%; in assay [1] (at 50.0 µM) it was -6.15%; in assay [2] (setting [7]), 1%; in assay [2] (setting [8]), -91%; in assay [2] (at 50.0 µM), 19.4%. The growth inhibition in assay [3] (setting [7]) is -1%; in assay [3] (setting [8]), 0%; in assay [3] (at 50.0 µM), 3.6%; in assay [4] (setting [7]), 1%; in assay [4] (setting [8]) it was -4%; in assay [4] (at 50.0 µM), -14.2%. Moreover, the growth inhibition was -44% in assay [5] (setting [7]); 7% in assay [5] (setting [8]); -4.75% in assay [5] (at 50.0 µM); 1% in assay [6] (setting [7]); -16% in assay [6] (setting [8]); -12.1% in assay [6] (at 50.0 µM).
In the case of `COC(=O)c1nnc(C(=O)OC)c2c1[nH]c1ccccc12`, the growth inhibition was 4% in assay [1] (setting [7]); 77% (active) in assay [1] (setting [8]); 79% (active) in assay [1] (at 50.0 µM); 2% in assay [2] (setting [7]); 48% in assay [2] (setting [8]); 28.4% in assay [2] (at 50.0 µM). The growth inhibition in assay [3] (setting [7]) was 2%; in assay [3] (setting [8]) it was 50%; in assay [3] (at 50.0 µM), 55.3%; in assay [4] (setting [7]), -2%; in assay [4] (setting [8]) it was 11%; in assay [4] (at 50.0 µM), 10.6%. For the same compound, the growth inhibition in assay [5] (setting [7]) is 0%; in assay [5] (setting [8]), 37%; in assay [5] (at 50.0 µM), 42.9%; in assay [6] (setting [7]) it was -3%; in assay [6] (setting [8]) it was 52%; in assay [6] (at 50.0 µM), 40.1%.
In the case of `CCCOC(=O)C(S)C(S)C(=O)OCCC` (configuration not stated), the growth inhibition is 23% in assay [1] (setting [7]); 50% in assay [1] (setting [8]); 11.1% in assay [1] (at 50.0 µM); 2% in assay [2] (setting [7]); 32% in assay [2] (setting [8]); 2.15% in assay [2] (at 50.0 µM). Besides, the growth inhibition was -16% in assay [3] (setting [7]); 53% in assay [3] (setting [8]); 12.4% in assay [3] (at 50.0 µM); 19% in assay [4] (setting [7]); 90% (active) in assay [4] (setting [8]); 40% in assay [4] (at 50.0 µM). Moreover, the growth inhibition in assay [5] (setting [7]) is 5%; in assay [5] (setting [8]), 94% (active); in assay [5] (at 50.0 µM) it was 26.8%; in assay [6] (setting [7]), 2%; in assay [6] (setting [8]), 75% (active); in assay [6] (at 50.0 µM) it was 48.2%.
Turning to `O=c1c2ccccc2c2ccccc2n1O`, the growth inhibition is 93% (active) in assay [1] (setting [7]); 92% (active) in assay [1] (setting [8]); 97.5% (active) in assay [1] (at 50.0 µM); 95% (active) in assay [2] (setting [7]); 95% (active) in assay [2] (setting [8]); 97% (active) in assay [2] (at 50.0 µM). Moreover, the growth inhibition in assay [3] (setting [7]) was 93% (active); in assay [3] (setting [8]), 94% (active); in assay [3] (at 50.0 µM), 96.5% (active); in assay [4] (setting [7]), 76% (active); in assay [4] (setting [8]), 89% (active); in assay [4] (at 50.0 µM), 93.8% (active). Further, the growth inhibition in assay [5] (setting [7]) was 88% (active); in assay [5] (setting [8]) it was 91% (active); in assay [5] (at 50.0 µM) it was 95% (active); in assay [6] (setting [7]), 94% (active); in assay [6] (setting [8]), 94% (active); in assay [6] (at 50.0 µM), 98.3% (active).
With `Cc1ccc(NN)cc1`, the growth inhibition is 23% in assay [1] (setting [7]); 97% (active) in assay [1] (setting [8]); 83.8% (active) in assay [1] (at 50.0 µM); 0% in assay [2] (setting [7]); 69% in assay [2] (setting [8]); 40.7% in assay [2] (at 50.0 µM). For the same compound, the growth inhibition in assay [3] (setting [7]) is 26%; in assay [3] (setting [8]), 46%; in assay [3] (at 50.0 µM), 70.3% (active); in assay [4] (setting [7]) it was 4%; in assay [4] (setting [8]) it was 75% (active); in assay [4] (at 50.0 µM), 21.1%. The growth inhibition is 3% in assay [5] (setting [7]); 96% (active) in assay [5] (setting [8]); 52.6% in assay [5] (at 50.0 µM); 11% in assay [6] (setting [7]); 94% (active) in assay [6] (setting [8]); 80.5% (active) in assay [6] (at 50.0 µM).
